Assay results published in PubChem BioAssay (NCATS).
Results filed as inconclusive are left out. Calls of active or inactive are those of the source. Calls follow the shape of the dose curve; as a rule, active = well fitted curve in the direction sought with a large enough effect; inconclusive = small, poorly fitted or top-dose-only effect, or another doubt; inactive = no such curve, though single readings can be large; an effect the other way counts as inactive or inconclusive.

Assays:
NIH3T3 [1] = test: Cytotoxic Profiling of Annotated Libraries Using Quantitative High-Throughput Screening (AID 1296008); settings: Five cell lines viability, CellTiter-Glo ATP luminescence, 48-72 h; max response: hits give low values; also: nearly all actives have a fitted effect of over 60% in size
Outline: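 Compounds were pin-transferred onto cells and incubated 48 or 72 hr at 37 degree Celsius, 95% humidity. CellTiter-Glo was added, plates sat 10 min at room temperature, then ATP-coupled luminescence was imaged as the viability read-out.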

HACAT = test: qHTS assay to identify novel small-molecules to repurpose for Merkel cell carcinoma treatment (AID 1296009); settings: MCC and control cell lines, CellTiter-Glo viability, 72 h; at 44.8 µM (top of the series) unless noted; also: nearly all actives have a fitted effect of over 60% in size; also: potency is read from the fitted curve at half-maximal effect
Outline: (§1)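 Cells exposed to NPC (8-point) and MIPE (11-point) compound dilutions for 72 hr at 37 degree celsius; viability read by CellTiter-Glo luminescence, normalized to no-cell and DMSO in-plate controls.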

HEK293T [2] = test: as above; settings: MCC and control cell lines, CellTiter-Glo viability, 72 h; at 44.8 µM (top of the series) unless noted
Outline: as §1

MCC-13 = test: as above; settings: MCC and control cell lines, CellTiter-Glo viability, 72 h; series mostly up to 46 µM
Outline: as §1

MCC-26 = test: as above; settings: MCC and control cell lines, CellTiter-Glo viability, 72 h; series mostly up to 46 µM
Outline: as §1

MKL-1 = test: as above; settings: MCC and control cell lines, CellTiter-Glo viability, 72 h; series mostly up to 46 µM
Outline: as §1

MKL-2 = test: as above; settings: MCC and control cell lines, CellTiter-Glo viability, 72 h; series mostly up to 46 µM
Outline: as §1

UISO = test: as above; settings: MCC and control cell lines, CellTiter-Glo viability, 72 h; series mostly up to 46 µM
Outline: as §1

WaGa = test: as above; settings: MCC and control cell lines, CellTiter-Glo viability, 72 h; series mostly up to 46 µM
Outline: as §1

C33A = test: Primary qHTS to identify gynecologic anti-cancer compounds using libraries of approved drugs and bioactive compounds (AID 1345084); settings: Gynecologic cancer cell panel viability, ATPlite luminescence, 48 h; series mostly up to 57.5 µM; also: nearly all actives have a fitted effect of over 55% in size; also: potency is read from the fitted curve at half-maximal effect
Outline: (§2)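 Cells, 1,000 per well, were allowed to settle for 16 h at 37 C before compound addition. Five concentrations were tested for 48 h, and viability was read by ATPlite luminescence after 15 min at room temperature.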

CAOV3 = test: as above; settings: Gynecologic cancer cell panel viability, ATPlite luminescence, 48 h; series mostly up to 57.5 µM
Outline: as §2

CASKI = test: as above; settings: Gynecologic cancer cell panel viability, ATPlite luminescence, 48 h; series mostly up to 57.5 µM
Outline: as §2

Es-2 = test: as above; settings: Gynecologic cancer cell panel viability, ATPlite luminescence, 48 h; series mostly up to 57.5 µM
Outline: as §2

HeLa = test: as above; settings: Gynecologic cancer cell panel viability, ATPlite luminescence, 48 h; series mostly up to 57.5 µM
Outline: as §2

Hek293T [3] = test: as above; settings: Gynecologic cancer cell panel viability, ATPlite luminescence, 48 h, control line for the selectivity index; series mostly up to 57.5 µM
Outline: as §2

JEG-3 = test: as above; settings: Gynecologic cancer cell panel viability, ATPlite luminescence, 48 h; series mostly up to 57.5 µM
Outline: as §2

OV90 = test: as above; settings: Gynecologic cancer cell panel viability, ATPlite luminescence, 48 h; series mostly up to 57.5 µM
Outline: as §2

PA-1 = test: as above; settings: Gynecologic cancer cell panel viability, ATPlite luminescence, 48 h; series mostly up to 57.5 µM
Outline: as §2

SKOV3 = test: as above; settings: Gynecologic cancer cell panel viability, ATPlite luminescence, 48 h; series mostly up to 57.5 µM
Outline: as §2

NIH3T3 [4] = test: qHTS assay to identify novel small-molecules to repurpose for Merkel cell carcinoma treatment (AID 1296009); settings: MCC and control cell lines, CellTiter-Glo viability, 72 h; at 44.8 µM (top of the series) unless noted; also: nearly all actives have a fitted effect of over 60% in size; also: potency is read from the fitted curve at half-maximal effect
Outline: as §1
% is scaled to controls: 0 for no effect and ±100 for the full control effect.

Cc1ccc2ccc(Cl)cc2n1
inactive: max response (NIH3T3 [1]) 3.19% | outcome (HACAT) | outcome (HEK293T [2]) | Potency (MCC-13) | Potency (MCC-26) | Potency (MKL-1) | Potency (MKL-2) | Potency (UISO) | Potency (WaGa) | Potency (C33A) | Potency (CAOV3) | Potency (CASKI) | Potency (Es-2) | Potency (HeLa) | Potency (Hek293T [3]) | Potency (JEG-3) | Potency (OV90) | Potency (PA-1)

Cc1cccc(C)c1NC(=O)c1cc(S(N)(=O)=O)c(Cl)cc1O
inactive: max response (NIH3T3 [1]) -1.69% | outcome (HACAT) | outcome (HEK293T [2]) | Potency (MCC-13) | Potency (MCC-26) | Potency (MKL-1) | Potency (MKL-2) | Potency (UISO) | Potency (WaGa) | Potency (C33A) | Potency (CAOV3) | Potency (CASKI) | Potency (Es-2) | Potency (HeLa) | Potency (Hek293T [3]) | Potency (JEG-3) | Potency (OV90) | Potency (PA-1) | Potency (SKOV3)

CC(CC(C#N)(c1ccccc1)C(C)C)N(C)C (configuration not stated)
inactive: outcome (NIH3T3 [1]) | outcome (HACAT) | outcome (HEK293T [2]) | Potency (MCC-13) | Potency (MCC-26) | Potency (MKL-1) | Potency (MKL-2) | outcome (NIH3T3 [4]) | Potency (UISO) | Potency (WaGa) | Potency (C33A) | Potency (CAOV3) | Potency (CASKI) | Potency (Es-2) | Potency (HeLa) | Potency (Hek293T [3]) | Potency (JEG-3) | Potency (OV90) | Potency (PA-1) | Potency (SKOV3)

COC(=O)CCCCC(CCSS/C(CCO)=C(\C)N(C=O)Cc1cnc(C)nc1N)SC(C)=O (configuration not stated)
inactive: outcome (NIH3T3 [1]) | outcome (HACAT) | outcome (HEK293T [2]) | Potency (MCC-13) | Potency (MCC-26) | Potency (MKL-1) | Potency (MKL-2) | outcome (NIH3T3 [4]) | Potency (UISO) | Potency (WaGa) | Potency (C33A) | Potency (CAOV3) | Potency (CASKI) | Potency (Es-2) | Potency (HeLa) | Potency (Hek293T [3]) | Potency (JEG-3) | Potency (OV90) | Potency (PA-1) | Potency (SKOV3)

CCN(CC)C(=O)C1CN2CCc3cc(OC)c(OC)cc3C2CC1OC(C)=O (configuration not stated)
inactive: max response (NIH3T3 [1]) -5.34% | outcome (HACAT) | outcome (HEK293T [2]) | Potency (MCC-13) | Potency (MCC-26) | Potency (MKL-1) | Potency (MKL-2) | Potency (UISO) | Potency (WaGa) | Potency (C33A) | Potency (CAOV3) | Potency (CASKI) | Potency (Es-2) | Potency (HeLa) | Potency (Hek293T [3]) | Potency (JEG-3) | Potency (OV90) | Potency (PA-1) | Potency (SKOV3)

O=C(Oc1ccccc1)c1ccccc1O
inactive: max response (NIH3T3 [1]) 3.3% | outcome (HACAT) | outcome (HEK293T [2]) | Potency (MCC-13) | Potency (MCC-26) | Potency (MKL-1) | Potency (MKL-2) | Potency (UISO) | Potency (WaGa) | Potency (C33A) | Potency (CAOV3) | Potency (CASKI) | Potency (Es-2) | Potency (HeLa) | Potency (Hek293T [3]) | Potency (JEG-3) | Potency (OV90) | Potency (PA-1) | Potency (SKOV3)

CC(NC(CCc1ccccc1)C(=O)O)C(=O)N1C(=O)N(C)CC1C(=O)O (configuration not stated)
inactive: max response (NIH3T3 [1]) -5.8% | outcome (HACAT) | outcome (HEK293T [2]) | Potency (MCC-13) | Potency (MCC-26) | Potency (MKL-1) | Potency (MKL-2) | Potency (UISO) | Potency (WaGa) | Potency (C33A) | Potency (CAOV3) | Potency (CASKI) | Potency (Es-2) | Potency (HeLa) | Potency (Hek293T [3]) | Potency (JEG-3) | Potency (OV90) | Potency (PA-1)

CCCC(=O)Nc1ccc(O)c(C(C)=O)c1
inactive: max response (NIH3T3 [1]) 3.73% | outcome (HACAT) | outcome (HEK293T [2]) | Potency (MCC-13) | Potency (MCC-26) | Potency (MKL-1) | Potency (MKL-2) | Potency (UISO) | Potency (WaGa) | Potency (C33A) | Potency (CAOV3) | Potency (CASKI) | Potency (Es-2) | Potency (HeLa) | Potency (Hek293T [3]) | Potency (JEG-3) | Potency (OV90) | Potency (PA-1) | Potency (SKOV3)

Cc1ccc(C(C)OC(=O)C2(C)CCC(C(=O)O)C2(C)C)cc1 (configuration not stated)
inactive: outcome (NIH3T3 [1]) | outcome (HACAT) | outcome (HEK293T [2]) | Potency (MCC-13) | Potency (MCC-26) | Potency (MKL-1) | Potency (MKL-2) | outcome (NIH3T3 [4]) | Potency (UISO) | Potency (WaGa) | Potency (C33A) | Potency (CAOV3) | Potency (CASKI) | Potency (Es-2) | Potency (HeLa) | Potency (Hek293T [3]) | Potency (JEG-3) | Potency (OV90) | Potency (PA-1) | Potency (SKOV3)

COC(=O)c1cc(Cl)ccc1OC
inactive: outcome (NIH3T3 [1]) | outcome (HACAT) | outcome (HEK293T [2]) | Potency (MCC-13) | Potency (MCC-26) | Potency (MKL-1) | Potency (MKL-2) | outcome (NIH3T3 [4]) | Potency (UISO) | Potency (WaGa) | Potency (C33A) | Potency (CAOV3) | Potency (CASKI) | Potency (Es-2) | Potency (HeLa) | Potency (Hek293T [3]) | Potency (JEG-3) | Potency (OV90) | Potency (PA-1) | Potency (SKOV3)

O=C(CCCCCCCCC#CI)Oc1ccccc1
active: Potency (MKL-1) 13.3 µM | Potency (MKL-2) 9.44 µM | Potency (WaGa) 11.9 µM
inactive: max response (NIH3T3 [1]) 0.745% | outcome (HACAT) | outcome (HEK293T [2]) | Potency (MCC-13) | Potency (MCC-26) | Potency (UISO) | Potency (C33A) | Potency (CAOV3) | Potency (CASKI) | Potency (Es-2) | Potency (HeLa) | Potency (Hek293T [3]) | Potency (JEG-3) | Potency (OV90) | Potency (PA-1) | Potency (SKOV3)

CCOC(=O)C(O)c1ccccc1 (configuration not stated)
inactive: max response (NIH3T3 [1]) 0.37% | outcome (HACAT) | outcome (HEK293T [2]) | Potency (MCC-13) | Potency (MCC-26) | Potency (MKL-1) | Potency (MKL-2) | Potency (UISO) | Potency (WaGa) | Potency (C33A) | Potency (CAOV3) | Potency (CASKI) | Potency (Es-2) | Potency (HeLa) | Potency (Hek293T [3]) | Potency (JEG-3) | Potency (OV90) | Potency (PA-1) | Potency (SKOV3)

CC1(C)OC(=O)Nc2ccc(Br)cc21
active: Potency (HeLa) 10 µM
inactive: max response (NIH3T3 [1]) 3.48% | outcome (HACAT) | outcome (HEK293T [2]) | Potency (MCC-13) | Potency (MCC-26) | Potency (MKL-1) | Potency (MKL-2) | Potency (UISO) | Potency (WaGa) | Potency (C33A) | Potency (CAOV3) | Potency (CASKI) | Potency (Es-2) | Potency (Hek293T [3]) | Potency (JEG-3) | Potency (OV90) | Potency (PA-1) | Potency (SKOV3)

CN1N=C(C(N)=O)CCC1=O
inactive: outcome (NIH3T3 [1]) | outcome (HACAT) | outcome (HEK293T [2]) | Potency (MCC-13) | Potency (MCC-26) | Potency (MKL-1) | Potency (MKL-2) | outcome (NIH3T3 [4]) | Potency (UISO) | Potency (WaGa) | Potency (C33A) | Potency (CAOV3) | Potency (CASKI) | Potency (Es-2) | Potency (HeLa) | Potency (Hek293T [3]) | Potency (JEG-3) | Potency (OV90)

COc1ccc(/C(C)=C/C(=O)O)c(OC)c1
inactive: outcome (NIH3T3 [1]) | outcome (HACAT) | outcome (HEK293T [2]) | Potency (MCC-13) | Potency (MCC-26) | Potency (MKL-1) | Potency (MKL-2) | outcome (NIH3T3 [4]) | Potency (UISO) | Potency (WaGa) | Potency (C33A) | Potency (CAOV3) | Potency (CASKI) | Potency (Es-2) | Potency (HeLa) | Potency (Hek293T [3]) | Potency (JEG-3) | Potency (OV90) | Potency (PA-1) | Potency (SKOV3)
